Compounds without any hit were thinned out: in the full panel of roughly 79,000, 15% have a hit. Values without a mark were called inactive. Activity calls are given as the source filed them. Rule as the data show it: active = growth inhibition above about 70%; inactive = the rest.

One assay is described as follows: NCI Yeast Anticancer Drug Screen. Data for the cln2 rad14 strain (AID 165).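 Also: 0% = growth equal to vehicle treated cultures.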 As to conditions: S. cerevisiae cln2 rad14 strain, at 50.0 µM (retest, dose inferred, filed as 5.0), stronger effect = higher value. The essentials: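 Strain: cln2 rad14 yeast, altered in cell cycle control and DNA damage repair. Read-out: growth inhibition vs vehicle.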
In the case of `O=[N+]([O-])c1cc[n+]([O-])c2ccccc12`, the growth inhibition was 100% (active).

For the molecule `COc1c[c]([Hg][O]C(C)=O)c(OC)c(NC(=O)CC(C)=O)[c]1[Hg][O]C(C)=O`, the growth inhibition is 96% (active).

Turning to `CN(C)c1ccc(C2N(Cc3ccc(N(CCCl)CCCl)cc3)CCCN2Cc2ccc(N(CCCl)CCCl)cc2)cc1`, the growth inhibition was 65%.

As to `CC(=O)c1ccc(-[n+]2c(C)cc(-c3ccccc3)cc2C)cc1`, the growth inhibition was -3%.

`[O]=[Sb]([OH])([OH])[c]1ccc(NC2OC(CO)C(O)C(O)C2O)cc1` (stereo not given): the growth inhibition was -12%.

Take `CCC1CN1P(=O)(Oc1ccccc1)N1CC1CC` (stereo not given): the growth inhibition was -7%.

As to `CCN(CC)CC(=O)c1cc2ccccc2c2ccccc12`, the growth inhibition is 82% (active).

With `O=C1CCCC1Cl` (stereo not given), the growth inhibition is -8%.

In the case of `N#C[S-].[La+3].c1ccc(-c2ccccn2)nc1.c1ccc(-c2ccccn2)nc1.c1ccc(-c2ccccn2)nc1`, the growth inhibition is 90% (active).

Take `O=c1s[se]c2ccccc12`: the growth inhibition is 98% (active).

Turning to `O=C(CCl)Nc1ccc(Cl)cc1`, the growth inhibition was 16%.

On to `O=C1N[C@H]2[C@H](O)[C@H](O)[C@@H](O)[C@H](O)[C@@H]2c2cc3c(c(O)c21)OCO3`, for which the growth inhibition was 66%.

For `O=C(Nc1n[c]([Hg][Cl])[c]([Hg][Cl])s1)OCc1ccccc1`, the growth inhibition is 99% (active).

Regarding `CC[C@@]1(O)C[C@H](OC2CC(N(C)C)C(O)C(C)O2)c2c(cc3c(c2O)C(=O)c2c(O)ccc(O)c2C3=O)[C@H]1C(=O)OC` (stereo not given in full), the growth inhibition was 99% (active).

Consider `CCCCCc1cc(O)c(CCCC)c(O)c1`, for which the growth inhibition is 32%.

On to `NC(=O)/C=C/c1ccc([As]=O)cc1` (stereo not given), for which the growth inhibition was 3%.

As to `O=[N+]([O-])c1cccc(SC(Cl)(Cl)Cl)c1`, the growth inhibition was 96% (active).

Take `COc1cc(/C=C(/C)[N+](=O)[O-])ccc1O`: the growth inhibition is 99% (active).

On to `CCC[CH2][Sn]1([CH2]CCC)[O]CC(CN2CCOCC2)[O]1` (stereo not given), for which the growth inhibition was 31%.

With `O=C1CN2CCCCC2CN1` (stereo not given), the growth inhibition is -60%.

As for `CCC[CH2][Sn]([CH2]CCC)([O]C(=O)CCC(C)=O)[O]C(=O)CCC(C)=O`, the growth inhibition was 99% (active).

`C[CH2][Sn]([F])([CH2]C)[CH2]C`: the growth inhibition was 60%.

With `CN(C)CCBr`, the growth inhibition was 84% (active).

In the case of `O=[N+]([O-])c1ccc2c3c(cccc13)CC2`, the growth inhibition was 48%.

On to `CC1=CC2CC(C)=C(CC[C@]3(C)CC[C@H]([C@@H](C)C(=O)O)OO3)C(C)(C)C2CC1` (stereo not given in full), for which the growth inhibition was 98% (active).

On to `ClC(CN1CCCCC1)C(Cl)c1ccccc1` (stereo not given), for which the growth inhibition is 37%.

With `CCOC(=O)c1ccc(N=Cc2ccc(N(CCCl)CCCl)cc2C)cc1`, the growth inhibition is -15%.

With `CN=C(N)N/N=C(\C)c1ccc2sc3ccc(/C(C)=N/NC(N)=NC)cc3c2c1`, the growth inhibition was 7%.

With `c1cc2n[pH]nc2cn1` (stereo not given), the growth inhibition is -8%.

Take `O=[N+]([O-])c1ccc(Br)c([N+](=O)[O-])c1`: the growth inhibition is 98% (active).

For the molecule `O=C(CBr)NC1CCCCC1`, the growth inhibition is 91% (active).

Turning to `CC(C)C12C=C3CCC4C(C)(C(=O)O)CCCC4(C)C3(CC1)OO2` (stereo not given), the growth inhibition is 94% (active).

As to `IC(I)=C(I)I`, the growth inhibition was 96% (active).

Regarding `Clc1ccc2c(c1)C(c1ccccc1Cl)=NCC(SCCN1CCOCC1)=N2`, the growth inhibition is 81% (active).

For the molecule `CCOP(=O)(OCC)/C(C#N)=C/c1ccc(Br)cc1`, the growth inhibition was 96% (active).

Consider `Cc1ccc(C(=O)C2C(c3ccccc3)N2C2CCCCC2)cc1` (stereo not given), for which the growth inhibition is 96% (active).

For the molecule `CN(C)c1ncnc2c1ncn2C1OC(CO)C2NP(=O)(N(CCCl)CCCl)OC21` (stereo not given), the growth inhibition is 5%.

`Nc1nc(N)c(-c2ccc(Cl)c(Cl)c2)c(CCc2ccc(CNC(=O)c3cccc(S(=O)(=O)F)c3)cc2)n1`: the growth inhibition was 97% (active).

Take `C[CH2][Pb]([CH2]C)([CH2]C)[O]C(=O)COc1ccc(Cl)cc1Cl`: the growth inhibition was 91% (active).

In the case of `O=C(OCC(CCl)OC(=O)C(Cl)(Cl)Cl)C(Cl)(Cl)Cl` (stereo not given), the growth inhibition is 0%.

The assay is the same for the next values; noted with them: S. cerevisiae cln2 rad14 strain, at 50.0 µM, stronger effect = higher value.
For `O=[N+]([O-])c1cc[n+]([O-])c2ccccc12`, the growth inhibition is 99.3% (active).

As for `COc1c[c]([Hg][O]C(C)=O)c(OC)c(NC(=O)CC(C)=O)[c]1[Hg][O]C(C)=O`, the growth inhibition was 90% (active).

Regarding `CN(C)c1ccc(C2N(Cc3ccc(N(CCCl)CCCl)cc3)CCCN2Cc2ccc(N(CCCl)CCCl)cc2)cc1`, the growth inhibition was -6.3%.

Take `CC(=O)c1ccc(-[n+]2c(C)cc(-c3ccccc3)cc2C)cc1`: the growth inhibition was 39.6%.

Regarding `[O]=[Sb]([OH])([OH])[c]1ccc(NC2OC(CO)C(O)C(O)C2O)cc1` (stereo not given), the growth inhibition was -0.2%.

For `CCC1CN1P(=O)(Oc1ccccc1)N1CC1CC` (stereo not given), the growth inhibition was -16.4%.

As for `CCN(CC)CC(=O)c1cc2ccccc2c2ccccc12`, the growth inhibition is 31.1%.

Turning to `O=C1CCCC1Cl` (stereo not given), the growth inhibition is 81.9% (active).

As for `N#C[S-].[La+3].c1ccc(-c2ccccn2)nc1.c1ccc(-c2ccccn2)nc1.c1ccc(-c2ccccn2)nc1`, the growth inhibition is 91.9% (active).

As for `O=c1s[se]c2ccccc12`, the growth inhibition is 92.2% (active).

Regarding `O=C(CCl)Nc1ccc(Cl)cc1`, the growth inhibition is 40.9%.

Turning to `O=C1N[C@H]2[C@H](O)[C@H](O)[C@@H](O)[C@H](O)[C@@H]2c2cc3c(c(O)c21)OCO3`, the growth inhibition is 69%.

Turning to `O=C(Nc1n[c]([Hg][Cl])[c]([Hg][Cl])s1)OCc1ccccc1`, the growth inhibition is 98.9% (active).

Take `CC[C@@]1(O)C[C@H](OC2CC(N(C)C)C(O)C(C)O2)c2c(cc3c(c2O)C(=O)c2c(O)ccc(O)c2C3=O)[C@H]1C(=O)OC` (stereo not given in full): the growth inhibition was 88.7% (active).

Take `CCCCCc1cc(O)c(CCCC)c(O)c1`: the growth inhibition is 99.1% (active).

For `NC(=O)/C=C/c1ccc([As]=O)cc1` (stereo not given), the growth inhibition is 96.5% (active).

As for `O=[N+]([O-])c1cccc(SC(Cl)(Cl)Cl)c1`, the growth inhibition was 97.1% (active).

Take `COc1cc(/C=C(/C)[N+](=O)[O-])ccc1O`: the growth inhibition is 98.6% (active).

`CCC[CH2][Sn]1([CH2]CCC)[O]CC(CN2CCOCC2)[O]1` (stereo not given): the growth inhibition was 88.8% (active).

Take `O=C1CN2CCCCC2CN1` (stereo not given): the growth inhibition was 24.9%.

As for `CCC[CH2][Sn]([CH2]CCC)([O]C(=O)CCC(C)=O)[O]C(=O)CCC(C)=O`, the growth inhibition is 90.3% (active).

As to `C[CH2][Sn]([F])([CH2]C)[CH2]C`, the growth inhibition is 64.2%.

Turning to `CN(C)CCBr`, the growth inhibition is 64.2%.

Regarding `O=[N+]([O-])c1ccc2c3c(cccc13)CC2`, the growth inhibition was -4.15%.

In the case of `CC1=CC2CC(C)=C(CC[C@]3(C)CC[C@H]([C@@H](C)C(=O)O)OO3)C(C)(C)C2CC1` (stereo not given in full), the growth inhibition was 91.2% (active).

For the molecule `ClC(CN1CCCCC1)C(Cl)c1ccccc1` (stereo not given), the growth inhibition was 53%.

For `CCOC(=O)c1ccc(N=Cc2ccc(N(CCCl)CCCl)cc2C)cc1`, the growth inhibition is 5.3%.

As to `CN=C(N)N/N=C(\C)c1ccc2sc3ccc(/C(C)=N/NC(N)=NC)cc3c2c1`, the growth inhibition was 20.8%.

As for `c1cc2n[pH]nc2cn1` (stereo not given), the growth inhibition was 1.2%.

As for `O=[N+]([O-])c1ccc(Br)c([N+](=O)[O-])c1`, the growth inhibition was 98.3% (active).

For `O=C(CBr)NC1CCCCC1`, the growth inhibition was 60%.

As to `CC(C)C12C=C3CCC4C(C)(C(=O)O)CCCC4(C)C3(CC1)OO2` (stereo not given), the growth inhibition is 86.4% (active).

Take `IC(I)=C(I)I`: the growth inhibition was 90.8% (active).

With `Clc1ccc2c(c1)C(c1ccccc1Cl)=NCC(SCCN1CCOCC1)=N2`, the growth inhibition is 82% (active).

In the case of `CCOP(=O)(OCC)/C(C#N)=C/c1ccc(Br)cc1`, the growth inhibition was 91.6% (active).

For the molecule `Cc1ccc(C(=O)C2C(c3ccccc3)N2C2CCCCC2)cc1` (stereo not given), the growth inhibition was 0.3%.

In the case of `CN(C)c1ncnc2c1ncn2C1OC(CO)C2NP(=O)(N(CCCl)CCCl)OC21` (stereo not given), the growth inhibition was 13.6%.

`Nc1nc(N)c(-c2ccc(Cl)c(Cl)c2)c(CCc2ccc(CNC(=O)c3cccc(S(=O)(=O)F)c3)cc2)n1`: the growth inhibition was 54.6%.

On to `C[CH2][Pb]([CH2]C)([CH2]C)[O]C(=O)COc1ccc(Cl)cc1Cl`, for which the growth inhibition was 85.7% (active).

With `O=C(OCC(CCl)OC(=O)C(Cl)(Cl)Cl)C(Cl)(Cl)Cl` (stereo not given), the growth inhibition was 78.5% (active).
